Hit rate of the full screen: of about 410,000 compounds, about 2,400 (0.59%) were called active. The full list was thinned out, with actives kept by preference. A number with no mark means an inactive call. No stated cut-off is given here; in the data, active means max activation above about 30%; inactive means the rest.

Chain of D(3) dopamine receptor (Homo sapiens) (P35462 whole entry, looked up): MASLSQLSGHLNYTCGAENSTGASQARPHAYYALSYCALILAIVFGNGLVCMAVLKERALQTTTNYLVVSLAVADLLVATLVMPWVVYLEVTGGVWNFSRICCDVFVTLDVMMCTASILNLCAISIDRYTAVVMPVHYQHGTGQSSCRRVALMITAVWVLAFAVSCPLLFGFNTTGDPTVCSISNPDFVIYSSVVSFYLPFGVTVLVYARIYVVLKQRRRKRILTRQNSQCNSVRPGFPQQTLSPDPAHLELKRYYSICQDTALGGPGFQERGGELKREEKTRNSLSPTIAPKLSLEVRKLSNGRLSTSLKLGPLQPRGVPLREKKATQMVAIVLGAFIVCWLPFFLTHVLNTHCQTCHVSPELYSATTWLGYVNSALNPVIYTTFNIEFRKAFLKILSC

This assay concerns the target D(3) dopamine receptor (Homo sapiens) (UniProt P35462). As to the kind of experiment: qHTS of D3 Dopamine Receptor Agonist: qHTS. Further: 0% is about no effect. The note with it: D3R DiscoveRx beta-arrestin cells, luminescence, 90 min; hits give high values. An outline of the steps: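 Agonist-mode cell screen: cells plated at 1500/well and incubated overnight at 37 °C, then exposed to library compounds for 90 min at 37 °C. Detection reagent was added for 30–60 min at room temperature, and luminescence was read.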
A general note: qHTS replaces the single test concentration by a dilution series.
In the case of `CCOC(=O)c1c(-c2ccc(OC)cc2)oc2ccc(OCc3ccc(C(=O)OC)cc3)cc12`, the max activation was 9.24%.
Take `Cc1cc2nc(-c3ccc(NC(=O)c4cc5ccccc5o4)cc3)oc2cc1C`: the max activation is 2.05%.
With `COc1ccc(NC(=O)c2sc3nc(-c4cc5cccc(OC)c5oc4=O)[nH]c(=O)c3c2C)cc1`, the max activation was -8.2%.
`O=C(CCCCn1c(=O)c2ccccc2n(CC(=O)Nc2cccc(C(F)(F)F)c2)c1=O)NCc1ccc2c(c1)OCO2`: the max activation is 6.91%.
As for `CCCC(=O)Nc1ccc(NC(=O)c2sc3ccccc3c2Cl)cc1`, the max activation was -7.19%.
On to `N#Cc1ccc(-c2ccc(F)cc2)nc1Sc1ccccc1`, for which the max activation was 5.43%.
On to `O=C(CCc1cn(Cc2ccc(F)cc2)c2ccccc12)NC1CCCCC1`, for which the max activation is -6.69%.
Next, `Cc1cccc(C(=O)OC(C)C(=O)NC2CCCc3ccccc32)c1O` (configuration not stated): -10.5%; `CN(Cc1ccccc1)C(=O)c1cccc(C(=O)N(C)Cc2ccccc2)c1`: 115% (active); `O=CN1CCN(C(=O)c2ccc(Br)o2)CC1`: -4.54%.
For the molecule `c1ccc(-c2cnc(CN3CCN(c4ccccc4)CC3)o2)cc1`, the max activation was 47.7% (active).
As to `Oc1ccc(-c2nc3ccc(Cl)cn3c2Nc2ccc3c(c2)OCO3)cc1`, the max activation was 6.89%.
For the molecule `O=C(CSc1nc2ccccc2c(=O)[nH]1)Nc1nc(-c2ccc(Br)cc2)cs1`, the max activation was 37.7% (active).
For `Cc1ccc(C)c(S(=O)(=O)n2nc(C)c(S(=O)(=O)N3CCC(C)CC3)c2C)c1`, the max activation was 3.28%.
The result for `Brc1cccc(-c2nnn3c2nc(NC2CCCCC2)c2ccccc23)c1` reads -2.96%.
For the molecule `O=C(CN1CCN(c2ccccn2)CC1)Nc1ccc(Br)cc1`, the max activation was 45.2% (active).
Regarding `Cc1ccc(Cc2nc3ccccc3nc2SCC(=O)Nc2cccc(C(F)(F)F)c2)cc1`, the max activation is 4.77%.
The result for `CC(=O)Nc1ccc(C(=O)CSc2nnc(Cc3ccccc3)o2)cc1` reads 46.1% (active).
In the case of `CC(Oc1ccccc1)C(=O)N[C@@H]1C(=O)N2[C@@H]1SC(C)(C)[C@@H]2C(=O)O` (some centres not stated), the max activation was 8.72%.
Next, `O=C(NC1CCCCC1)c1ccc2c(c1)N(Cc1ccc(Cl)cc1)C(=O)c1ccccc1S2=O` (configuration not stated): 3.22%.
As to `Cc1c(OC(C)C(=O)N[C@@H](Cc2ccccc2)C(=O)O)ccc2c3c(c(=O)oc12)CCCC3` (some centres not stated), the max activation is 37.1% (active).
On to `Cc1ccc(C)c(N2CCN(C(=O)CCc3nc(-c4cccc(C(F)(F)F)c4)no3)CC2)c1`, for which the max activation is 11.8%.
For `CCc1ccc(C(=O)NC(=S)Nc2ccccc2N2CCOCC2)cc1`, the max activation was -1.31%.
In the case of `CCc1cccc(NC(=O)CN(C)S(=O)(=O)c2ccc3[nH]c4c(c3c2)CCCC4)c1`, the max activation was -8.32%.
`COC(=O)c1ccc2nc(-c3ccc(C)cc3)c(Cc3ccc(OC)cc3C)n2c1`: the max activation was -2.45%.
In the case of `COc1ccccc1CNCc1ccc(C(=O)O)s1`, the max activation is 6.32%.
For the molecule `O=C(CSc1nccn1-c1ccc(F)cc1)Nc1cccc2ccccc12`, the max activation was 7.68%.
Consider `COC(=O)c1ccccc1NS(=O)(=O)c1ccc2c(c1)CCCN2C(C)=O`, for which the max activation was -8.34%.
For the molecule `COC(=O)c1cc(NC(=O)CCc2c(C)nc3c4c(C)cc(C)nc4nn3c2C)cc(C(=O)OC)c1`, the max activation is -21.8%.
The result for `COc1cc(OC)c(C(=O)NNC(=O)c2ccc(NS(=O)(=O)c3cccs3)cc2)cc1OC` reads 2.22%.
Consider `O=C(Nc1ccc(O)cc1)c1ccccc1O`, for which the max activation was -0.0653%.
On to `C=CCSC1=C(C#N)C(c2cc(Br)c(O)c(OC)c2)CC(=O)N1` (configuration not stated), for which the max activation was 9.82%.
In the case of `CCCCN(CC)CCCNC(=O)c1nn(C)c2c1CSc1ccccc1-2`, the max activation is 3.9%.
As for `COc1ccc(NC(=O)CSc2nc3ccccc3[nH]2)cc1`, the max activation is 0.0768%.
The result for `CCOc1ccc(S(=O)(=O)N(CC(=O)NCCSCc2ccc(C)cc2)c2ccccc2)cc1` reads 1.63%; that for `COc1ccc(-c2nc3sc(CCNS(=O)(=O)c4ccc(F)c(C)c4)c(C)n3n2)cc1`, 6.72%; that for `Cc1ccc(S(=O)(=O)C(C#N)c2nc3ccccc3nc2N2CCCC2)cc1C` (configuration not stated), 44.8% (active).
Consider `CCCCn1c(SCC(=O)NCC2CCCO2)nc2ccc(N3CCOCC3)cc2c1=O` (configuration not stated), for which the max activation was 33% (active).
The result for `COc1ccccc1N1CCN(c2ccc(=O)n(CC(=O)NCc3ccc(OC(C)C)cc3)n2)CC1` reads -15.8%; that for `CCC(=O)N1CCC(C(N)=O)(N2CCCCC2)CC1`, 1.17%.
In the case of `Cc1cc(Cl)ccc1NC(=S)N1CCC(C(N)=O)(N2CCCCC2)CC1`, the max activation is 5%.
Next, `COc1cc(/C=C2\Oc3ccc(C#Cc4ccc(O)cc4)cc3C2=O)cc(OC)c1`: 15.9%; `COc1cccc(CNC(=O)CCc2nc(-c3ccc(C)cc3)no2)c1`: -0.491%; `CO/N=C(\C(=O)N[C@@H]1C(=O)N2C(C(=O)O)=CCS[C@H]12)c1csc(N)n1`: 3.03%.
With `COc1ccc(OC)c(-n2nnc(-c3nc(-c4cc(OC)c(OC)c(OC)c4)no3)c2C)c1`, the max activation is 31.2% (active).
Consider `N[C@H]1CN(c2c(F)cc3c(=O)c(C(=O)O)cn(C4C[C@H]4F)c3c2Cl)CC12CC2` (some centres not stated), for which the max activation is -3.15%.
Next, `CCOCCn1c(C(C)C)nc2ccccc21`: -2.13%.
With `CCOc1ccccc1NC(=O)Cc1cccs1`, the max activation was 49.3% (active).
Take `Cc1c(C)n(Cc2ccc(Cl)cc2)c2ccc(C(=O)N3CCN(c4ccccc4F)CC3)cc12`: the max activation is -3.88%.
For `Cc1ccc(CCNC(=O)C2CCN(c3nnc(-n4cccc4CNc4ccc(C)cc4)s3)CC2)cc1`, the max activation is 56.2% (active).
`CCOc1ccc(CNC(=O)c2cc(=O)[nH]c3ccc(S(=O)(=O)N4CCCCC4)cc23)cc1`: the max activation is 1.15%.
Next, `Cc1cc(C)c(-c2n[nH]c3c2C(c2ccccc2F)N(CCO)C3=O)c(O)c1` (configuration not stated): -0.594%; `COc1ccc(NC(C)=O)cc1NC(=O)CN1CCN(C2c3ccccc3-c3ccccc32)CC1`: 46.6% (active); `O=C1CCN(CCc2ccccc2)CCN1CCOc1ccccc1`: -27.1%.
For `COc1cccc2c1cc1c(=O)n(CC(=O)N3CCN(c4cccc(Cl)c4)CC3)nc(C)n12`, the max activation was 9.45%.
For the molecule `CC/C(=N\NC(=O)c1ccccc1Cl)c1ccc(Br)s1`, the max activation is 5.71%.
For `COc1ccccc1CNS(=O)(=O)c1cc(Br)cc2c1N(C(C)=O)C(C)C2` (configuration not stated), the max activation is -15.9%.
On to `O=C(CCn1ccc2cc(S(=O)(=O)N3CCCC3)ccc21)NCc1cccc(Cl)c1`, for which the max activation is -1.61%.
`COc1ccc(Cl)cc1NC(=O)Cn1c(=O)c2ccccc2n2nncc12`: the max activation was -7.09%.
Take `O=C1CC(c2nnc(Cc3ccc(Cl)cc3)o2)CN1c1ccccc1` (configuration not stated): the max activation is 10.5%.
Take `CNCC(O)c1ccc(O)c(O)c1` (configuration not stated): the max activation is 137% (active).
The result for `Cc1cccc(N2CCN(C(=O)c3ccc4c(c3)CCN4S(=O)(=O)c3ccccc3)CC2)c1C` reads -0.325%.
As to `CSc1ccc(CCNC(=O)C2CCN(c3nnc(-n4cccc4)s3)CC2)cc1`, the max activation is -2.44%.
Next, `Cc1ccccc1CSc1nc2c([nH]c3ccccc32)c(=O)n1C`: -3.75%.
For `Cc1ccc(-c2nnc(CN3CCN(C)CC3)o2)cc1`, the max activation was -9.28%.
Turning to `Cc1ccc(NC(=O)C2CCN(S(=O)(=O)c3cc(-c4noc(C)n4)ccc3C)CC2)c(C)c1`, the max activation is -12.1%.
Next, `CN(C)CCc1c[nH]c2ccc(Cn3cncn3)cc12`: -8.71%; `CN[C@@H]1[C@@H](O)[C@@H](O[C@@H]2[C@H](O)[C@H](O[C@H]3OC(CN)=CC[C@H]3N)[C@@H](N)C[C@H]2N)OCC1(C)O` (some centres not stated): -3.05%; `CC(=O)NC(=O)c1ccccc1O`: -11.8%.
With `COC(=O)C1[C@H]2SC(C)(C)C(C(=O)OC)N2C(=O)N1Cc1nc2ccccc2s1` (some centres not stated), the max activation is 37.5% (active).
As for `O=C1NS(=O)(=O)c2ccccc21`, the max activation is 0.55%.
On to `O=C(Nc1cccc(C(F)(F)F)c1)c1cc(Br)cc(Br)c1O`, for which the max activation is 0.389%.
Turning to `CN1CC(O)c2cc(N=NC(N)=O)c(O)cc21` (configuration not stated), the max activation is -13%.
`Cc1ccc(NC(=O)CSc2nc3c([nH]c4ccccc43)c(=O)n2-c2ccccc2)cc1Cl`: the max activation is -9.55%.
Take `CC(C)c1ccccc1OCC(O)CN(CC(O)COc1cccc2ccccc12)C(C)C` (configuration not stated): the max activation was 13.3%.
As to `CCc1ccccc1N1C(=O)CN(S(=O)(=O)CC)CC1(C)C(=O)NC1CCCCC1` (configuration not stated), the max activation is -18.4%.
`CN(Cc1ccccc1)C(=O)c1cc2c(=O)n(C)c3ccccc3c2s1`: the max activation was -16.8%.
For the molecule `O=c1c(=O)n(Cc2c(F)cccc2Cl)ccn1Cc1ccccc1`, the max activation was -9.07%.
In the case of `CCN1CCN(CCCNC(=O)c2ccc3c(c2)sc2nc(-c4ccc(OC)cc4)cn23)CC1`, the max activation is -6.77%.
The result for `CCN1CCN(C(=O)Cn2nc(C)n3c(cc4c(OC)cccc43)c2=O)CC1` reads 75.8% (active); that for `COc1ccc(NC(=O)CCN2CCN(CCO)CC2)cc1`, 4.05%.
`O=C(CN1CCN(c2ccccn2)CC1)NCc1cccs1`: the max activation was -2.33%.
`COc1ccc(CCNc2ncnc3c2cnn3-c2ccc(C)cc2)cc1`: the max activation is 11.8%.
Next, `Cn1c(=O)sc2cc(NS(=O)(=O)c3ccc(C(C)(C)C)cc3)ccc21`: -11%.
In the case of `COc1cc(CNCCSc2nnnn2C)ccc1OCc1c(F)cccc1Cl`, the max activation is -12.1%.
With `CCOc1ccc(NS(=O)(=O)c2ccc(N)cc2)nn1`, the max activation was -7.97%.
The result for `CC(CCc1ccccc1)NC(=O)c1cnc(Cl)c(Cl)c1` (configuration not stated) reads -0.183%.

(Values after PubChem BioAssay AID652048 (National Center for Advancing Translational Sciences (NCATS), 2013).)
